Laboratory results reported in PubChem BioAssay (NCATS).
A number with no mark means an inactive call. Records with an inconclusive call do not appear. Calls of active or inactive are those of the source. Unless noted, calls come from the whole dose curve; as a rule, active = well fitted curve in either direction with a large enough effect (not every such curve was filed as active); inconclusive = small, poorly fitted or top-dose-only effect, or another doubt; inactive = flat fitted curve, though single readings scatter.

What was measured:
[1] = target: Lysosomal acid glucosylceramidase (Homo sapiens) (UniProt P04062); experiment: Glucocerebrosidase-p2 (AID 348; in the data active = potency below about 10 µM; note: potency is the fitted concentration of half-maximal effect); details: purified GBA, blue fluorogenic substrate, 40 min
Sequence of Lysosomal acid glucosylceramidase (Homo sapiens) (P04062 whole entry, looked up): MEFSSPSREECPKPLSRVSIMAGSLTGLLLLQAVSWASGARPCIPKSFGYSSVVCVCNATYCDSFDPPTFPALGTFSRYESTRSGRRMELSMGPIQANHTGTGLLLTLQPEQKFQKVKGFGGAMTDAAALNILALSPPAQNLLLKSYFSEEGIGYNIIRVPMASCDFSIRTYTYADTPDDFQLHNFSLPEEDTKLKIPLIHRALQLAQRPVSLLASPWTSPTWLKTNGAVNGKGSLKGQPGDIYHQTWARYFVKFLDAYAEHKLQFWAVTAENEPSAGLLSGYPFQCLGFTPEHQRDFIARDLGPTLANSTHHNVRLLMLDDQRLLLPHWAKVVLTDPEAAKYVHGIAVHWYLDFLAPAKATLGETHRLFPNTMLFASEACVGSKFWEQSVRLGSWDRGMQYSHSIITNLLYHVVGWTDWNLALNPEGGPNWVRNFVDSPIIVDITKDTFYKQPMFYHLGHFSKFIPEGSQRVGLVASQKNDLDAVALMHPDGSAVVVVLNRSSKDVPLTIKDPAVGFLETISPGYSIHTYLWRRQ
Summary of the method: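 Normal human glucocerebrosidase (0.2 nM) with blue fluorogenic substrate (80 uM final) in citrate/phosphate pH 5.9 with 10mM sodium taurocholate, 0.01% tween-20; 40 min RT, NaOH/glycine stop; fluorescence Ex 365/Em 440; AC50 from a titration from 0.6 nM upwards.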

[2] = AP1 Signaling Pathway (AID 357); details: ME-180 AP-1-bla reporter, EGF-induced, beta-lactamase ratio, 5 h; at 7.69 µM (top of the series) unless noted;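 note: ME-180 reporter cells stimulated with EGF at its EC50 level; % is set by controls: 0 for no effect and ±100 for the full control effect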
Summary of the method: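 In this screen, ME-180 cells in Opti-MEM with 0.5% dialyzed FBS received EC50 EGF and compound titrations for 5 h. AP-1 reporter beta-lactamase was detected via CCF4 ratio, giving AC50 for positive and negative modulators.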

[3] = target: Cytochrome P450 1A2 (Homo sapiens) (UniProt P05177); experiment: p450-cyp1a2 (AID 410; calls by dose curve; note: potency is the fitted concentration of half-maximal effect;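 for activity change, negative = inhibition: -100% = full effect of reference inhibitor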); details: recombinant CYP1A2, luciferin-ME demethylation, luminescence; series mostly up to 11.4 µM
Sequence of Cytochrome P450 1A2 (Homo sapiens) (P05177 whole entry, looked up): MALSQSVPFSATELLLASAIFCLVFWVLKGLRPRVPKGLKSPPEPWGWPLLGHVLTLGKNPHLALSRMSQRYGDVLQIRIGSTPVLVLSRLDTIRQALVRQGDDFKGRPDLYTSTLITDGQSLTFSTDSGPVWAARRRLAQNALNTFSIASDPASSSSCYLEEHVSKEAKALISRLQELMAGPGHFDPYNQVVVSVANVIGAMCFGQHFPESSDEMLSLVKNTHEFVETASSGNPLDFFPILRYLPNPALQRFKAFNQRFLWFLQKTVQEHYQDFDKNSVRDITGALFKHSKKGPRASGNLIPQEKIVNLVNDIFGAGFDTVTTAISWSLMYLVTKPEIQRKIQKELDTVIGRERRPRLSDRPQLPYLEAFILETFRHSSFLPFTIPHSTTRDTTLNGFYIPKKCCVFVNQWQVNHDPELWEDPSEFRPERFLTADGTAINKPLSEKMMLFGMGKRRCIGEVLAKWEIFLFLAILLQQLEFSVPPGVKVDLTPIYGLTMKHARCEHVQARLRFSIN
Summary of the method: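 O-Demethylation of luciferin 6' methyl ether by human CYP1A2 is monitored as luciferase luminescence. Substrate sits at Km (100uM); enzyme is 20nM. Values are scaled to 57 uM furafylline as maximal inhibition.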

[4] = NFAT Signaling Pathway (AID 444); details: Jurkat NFAT-bla M1, carbachol, beta-lactamase ratio, 5 h; at 7.69 µM (top of the series) unless noted;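 note: carbachol stimulus at about its EC50 of 1 µM final; % is set by controls: 0 for no effect and ±100 for the full control effect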
Summary of the method: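 Jurkat cells with NFAT-driven β-lactamase reporter and co-expressed M1 receptor, stimulated with carbachol (final 1 uM, ~EC50), compound titration, 5 h at 37 °C. CCF4 loaded 1 h at RT; 460/530 nm ratio gave %activity and AC50.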

[5] = Stat Signaling Pathway (AID 446); details: ME-180 (cervical carcinoma) SIE beta-lactamase reporter, IL-6 stimulated, 5 h; at 7.69 µM (top of the series) unless noted;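 note: ME-180 cervical cancer cells given 40 pM IL-6 alongside compound; SIE-controlled beta-lactamase reporter measured as 460/530 nm FRET emission ratio; % is set by controls: 0 for no effect and ±100 for the full control effect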
Summary of the method: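 Normalization used AC90 stimulation (300 pM IL-6) and AC90 inhibition (125 nM pan-JAK inhibitor at 40 pM IL-6). The underlying signal is SIE-driven beta-lactamase in ME-180 cells after 5 h IL-6 exposure with compound.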

[6] = target: Glucocorticoid receptor (Homo sapiens) (UniProt P04150); experiment: GR-GFP Redistribution (AID 450;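 active = compounds whose dose series gives a full or clear partial fitted curve of increased nuclear translocation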; note: potency is the fitted concentration of half-maximal effect); details: U2OS GR-GFP nuclear translocation, laser cytometry, 2 h
Sequence of Glucocorticoid receptor (Homo sapiens) (P04150 whole entry, looked up, the tested form may be a part): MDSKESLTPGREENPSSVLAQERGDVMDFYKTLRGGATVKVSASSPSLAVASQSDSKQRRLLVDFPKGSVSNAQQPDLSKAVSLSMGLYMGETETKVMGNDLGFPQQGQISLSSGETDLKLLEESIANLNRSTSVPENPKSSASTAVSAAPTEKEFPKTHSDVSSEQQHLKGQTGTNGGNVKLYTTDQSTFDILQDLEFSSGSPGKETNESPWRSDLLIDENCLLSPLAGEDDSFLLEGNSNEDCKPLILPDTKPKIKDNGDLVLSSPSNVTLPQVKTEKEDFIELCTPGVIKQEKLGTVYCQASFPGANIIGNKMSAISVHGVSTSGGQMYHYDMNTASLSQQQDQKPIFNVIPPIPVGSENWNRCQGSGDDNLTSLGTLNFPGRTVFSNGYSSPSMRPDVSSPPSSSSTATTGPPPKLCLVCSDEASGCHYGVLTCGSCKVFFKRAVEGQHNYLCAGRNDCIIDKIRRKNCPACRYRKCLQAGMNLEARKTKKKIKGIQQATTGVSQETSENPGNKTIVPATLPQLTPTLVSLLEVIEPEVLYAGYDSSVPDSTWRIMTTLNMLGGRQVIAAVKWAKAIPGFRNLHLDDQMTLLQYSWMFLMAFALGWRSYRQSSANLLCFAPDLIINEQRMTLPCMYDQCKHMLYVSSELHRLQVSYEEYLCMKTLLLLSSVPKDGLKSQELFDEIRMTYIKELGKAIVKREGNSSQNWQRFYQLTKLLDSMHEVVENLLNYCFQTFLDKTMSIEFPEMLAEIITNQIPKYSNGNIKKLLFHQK

[7] = target: Glucocorticoid receptor (Homo sapiens) (UniProt P04150); experiment: GR-EFC Redistribution (AID 451; calls by dose curve; note: potency is the fitted concentration of half-maximal effect); details: CHO-K1 GR-EFC translocation, beta-gal luminescence, 2 h
Summary of the method: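 CHO-K1 cells expressing nuclear EA and GR-ED fragments of b-gal; compounds titrated up to 46 uM final, 2 h at 37 C. GR nuclear translocation read as complemented b-gal luminescence after 1 h RT detection.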

[8] = target: Mitogen-activated protein kinase 10 (Mus musculus) (UniProt Q61831); experiment: JNK3 AlphaScreen Assay (AID 530); details: JNK3 lysate, c-Jun phosphorylation; series mostly up to 11.4 µM;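 note: kinase came from lysate of stimulated human HepG2 cells; signal reports phosphorylation of biotinylated GST-cJun 1-79 at Ser73 with 10 µM ATP; % is set by controls: 0 for no effect and ±100 for the full control effect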
Summary of the method: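 Activity was read by AlphaScreen after JNK3-containing HepG2 lysate (cytokine pre-activated) phosphorylated biotinylated GST-cJun with 10 uM ATP at room temperature. Phospho-Ser73 cJun antibody with Protein-A acceptor beads provided detection.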

[9] = target: 3',5'-cyclic-AMP phosphodiesterase 4B (Homo sapiens) (UniProt Q07343); experiment: qHTS Assay for Inhibitors of PDE-IV (AID 607; active = well fitted activation curve with a large enough effect in the main read-out, with a control signal flat, not every such curve was filed as active; note: % of control where 0% means no effect); details: HEK293 ACTOne CNG channel cells, membrane potential fluorescence; series mostly up to 22.9 µM
Sequence of 3',5'-cyclic-AMP phosphodiesterase 4B (Homo sapiens) (Q07343 whole entry, looked up): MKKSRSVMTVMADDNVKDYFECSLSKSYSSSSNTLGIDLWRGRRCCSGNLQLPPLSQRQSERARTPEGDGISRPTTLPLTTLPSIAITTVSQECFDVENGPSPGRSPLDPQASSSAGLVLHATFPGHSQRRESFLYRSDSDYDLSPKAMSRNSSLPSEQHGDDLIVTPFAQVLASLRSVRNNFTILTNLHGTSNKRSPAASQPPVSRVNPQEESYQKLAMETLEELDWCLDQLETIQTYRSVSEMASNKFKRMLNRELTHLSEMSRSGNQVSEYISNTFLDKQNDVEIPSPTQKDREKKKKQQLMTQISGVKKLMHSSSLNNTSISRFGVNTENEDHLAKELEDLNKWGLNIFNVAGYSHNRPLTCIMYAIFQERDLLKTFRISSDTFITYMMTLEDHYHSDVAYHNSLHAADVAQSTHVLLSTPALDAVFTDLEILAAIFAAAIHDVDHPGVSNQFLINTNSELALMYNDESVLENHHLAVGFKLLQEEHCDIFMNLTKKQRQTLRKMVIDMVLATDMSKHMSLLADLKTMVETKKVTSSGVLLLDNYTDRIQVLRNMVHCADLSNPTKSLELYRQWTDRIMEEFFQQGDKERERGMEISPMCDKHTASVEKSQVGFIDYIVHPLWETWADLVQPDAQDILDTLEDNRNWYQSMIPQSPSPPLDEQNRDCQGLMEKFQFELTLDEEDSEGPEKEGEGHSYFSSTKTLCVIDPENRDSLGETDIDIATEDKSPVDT
Summary of the method: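 HEK293 ACTOne cells with CNG channel (1000/well), endogenous PDE4; membrane potential dye, compounds up to 22.9 uM final. Fluorescence Ex 535/Em 590; RO 20-1724 (100 uM final) as reference.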

With `Cc1cccc2c1Oc1ccccc1[C@@H]2NC(=O)c1ccc([N+](=O)[O-])cc1` the Potency [1] was over 11.4 µM, the activity change, negative = inhibition [2] was 0.106% and the Potency [3] was 1 µM (active). The activity change, negative = inhibition [4] was -2.92%, the activity, negative = inhibition [5] was -4.56% and the Potency [6] was over 46 µM. For the same molecule, the Potency [7] was over 9.22 µM, the Potency [8] was “inactive” and the Potency [9] was “inactive”.
With `Oc1cc(CN2COc3ccccc32)c(O)cc1CNC1CCCCC1` the Potency [1] was over 11.4 µM, the activity change, negative = inhibition [2] was 6.94% and the Potency [3] was “inactive”. The activity change, negative = inhibition [4] was -5.35%, the activity, negative = inhibition [5] was 0.916% and the Potency [6] was over 46 µM. The Potency [7] was over 9.22 µM, the Potency [8] was “inactive” and the Potency [9] was “inactive”.
With `O=S(=O)(O)c1ccc(O)c2ncccc12.O=S(=O)(O)c1ccc(O)c2ncccc12.[Zn]` the Potency [1] was over 11.4 µM, the activity change, negative = inhibition [2] was 6.49% and the Potency [3] was 0.631 µM (active). For the same molecule, the activity change, negative = inhibition [4] was -15.3%, the activity, negative = inhibition [5] was 7.8% and the Potency [6] was over 46 µM. The Potency [7] was over 9.22 µM, the Potency [8] was “inactive” and the Potency [9] was “inactive”.
With `CN1CCCC[C@@H]1CCN1CCCCC1` the Potency [1] was over 11.4 µM, the activity change, negative = inhibition [2] was 4.46% and the Potency [3] was 0.01 µM (active). It also gave an activity change, negative = inhibition [4] of -9.35%, an activity, negative = inhibition [5] of 3.65% and a Potency [6] of over 46 µM. For the same molecule, the Potency [7] was over 9.22 µM, the Potency [8] was “inactive” and the Potency [9] was “inactive”.
With `O=C(CCN1CCOCC1)Nc1ccc(F)cc1F` the Potency [1] was over 11.4 µM, the activity change, negative = inhibition [2] was -2.63% and the Potency [3] was “inactive”. The activity change, negative = inhibition [4] was 13.2%, the activity, negative = inhibition [5] was 8.47% and the Potency [6] was over 46 µM. The Potency [7] was over 9.22 µM, the Potency [8] was “inactive” and the Potency [9] was “inactive”.
For `O=C(C[N+]1(c2ccccc2)CCOCC1)c1ccccc1`, the Potency [1] was over 11.4 µM, the activity change, negative = inhibition [2] was -5.21% and the Potency [3] was 3.98 µM (active). For the same molecule, the activity change, negative = inhibition [4] was 11.5%, the activity, negative = inhibition [5] was -5.59% and the Potency [6] was over 46 µM. For the same molecule, the Potency [7] was over 9.22 µM, the Potency [8] was “inactive” and the Potency [9] was “inactive”.
For `O=C(O)C[C@H](Cc1ccccc1Cl)C(=O)O`, the Potency [1] was over 11.4 µM, the activity change, negative = inhibition [2] was -0.0824% and the Potency [3] was “inactive”. The activity change, negative = inhibition [4] was -7.65%, the activity, negative = inhibition [5] was 13.9% and the Potency [6] was over 46 µM. The Potency [7] was over 9.22 µM, the Potency [8] was “inactive” and the Potency [9] was “inactive”.
`N[C@@](CC(=O)O)(Cc1ccccc1)C(=O)O` showed a Potency [1] of over 11.4 µM, an activity change, negative = inhibition [2] of -6.1% and an activity change, negative = inhibition [3] of -13.4% [at 2.29 µM]. The activity change, negative = inhibition [4] was 0.819%, the activity, negative = inhibition [5] was 6.06% and the Potency [6] was over 46 µM. The Potency [7] was over 9.22 µM, the Potency [8] was “inactive” and the Potency [9] was “inactive”.
With `Cc1cc2nc3[nH]c4c(Cl)cc(Cl)cc4c3nc2cc1C` the Potency [1] was over 11.4 µM, the activity change, negative = inhibition [2] was -14% and the Potency [3] was 0.631 µM (active). It also gave an activity change, negative = inhibition [4] of 11.6%, an activity, negative = inhibition [5] of -5.45% and a Potency [6] of over 46 µM. The Potency [7] was over 9.22 µM, the Potency [8] was “inactive” and the Potency [9] was “inactive”.
With `COc1cc(C)cc(OC)c1/C=C\C(=O)O` the Potency [1] was over 11.4 µM, the activity change, negative = inhibition [2] was 12.4% and the Potency [3] was “inactive”. It also gave an activity change, negative = inhibition [4] of 8.76%, an activity, negative = inhibition [5] of 7.32% and a Potency [6] of over 46 µM. The Potency [7] was over 9.22 µM, the Potency [8] was “inactive” and the Potency [9] was “inactive”.
In the case of `CN1CCN(c2nc3c(c(=O)n(C)c(=O)n3C)n2C)CC1`, the Potency [1] was over 11.4 µM, the activity change, negative = inhibition [2] was -1.63% and the activity change, negative = inhibition [3] was -16.8% [at 2.29 µM]. For the same molecule, the activity change, negative = inhibition [4] was 1.71%, the activity, negative = inhibition [5] was -1.51% and the Potency [6] was over 46 µM. The Potency [7] was over 9.22 µM, the Potency [8] was “inactive” and the Potency [9] was “inactive”.
With `O=C(O)c1cccc(OCCO)c1` the Potency [1] was over 11.4 µM, the activity change, negative = inhibition [2] was 7.9% and the Potency [3] was “inactive”. For the same molecule, the activity change, negative = inhibition [4] was -28.1%, the activity, negative = inhibition [5] was 13.6% and the Potency [6] was over 46 µM. For the same molecule, the Potency [7] was over 9.22 µM, the Potency [8] was “inactive” and the Potency [9] was “inactive”.
In the case of `CCCCN(c1ccccc1)c1ncnc2c1cnn2C`, the Potency [1] was over 11.4 µM, the activity change, negative = inhibition [2] was -1.19% and the Potency [3] was 0.631 µM (active). For the same molecule, the activity change, negative = inhibition [4] was 12.1%, the activity, negative = inhibition [5] was 5.06% and the Potency [6] was over 46 µM. For the same molecule, the Potency [7] was over 9.22 µM, the Potency [8] was “inactive” and the Potency [9] was “inactive”.
For `Cc1cc(=O)oc2c(OS(C)(=O)=O)c(OS(C)(=O)=O)ccc12`, the Potency [1] was over 11.4 µM, the activity change, negative = inhibition [2] was -3.34% and the Potency [3] was 0.794 µM (active). The activity change, negative = inhibition [4] was 5.12%, the activity, negative = inhibition [5] was 4.16% and the Potency [6] was over 46 µM. For the same molecule, the Potency [7] was over 9.22 µM, the Potency [8] was “inactive” and the Potency [9] was “inactive”.
